Compound activity (PubChem BioAssay)
Hits are enriched below; roughly 1.6% of the tested compounds scored in any of these assays.
p53ts 39C tox: qHTS Screen for Compounds that Selectively Target Cancer Cells with p53 Mutations: Cytotoxicity of p53ts Cells at the Nonpermissive Temperature | Potency, µM (highest dose often 46.1 µM), inactives show at the top dose activity change, negative = cell killing, usual class: cytotoxic | hit rate 1.5% among 130,000 | H1299-p53A138V viability at 39C, ATP luminescence, 24 h; note: % is set by controls: 0 for no effect and ±100 for the full control effect; nearly all actives have a fitted effect of over 55% in size
Imprint erasure: qHTS Assay for Compounds that Induce Erasure of Genomic Imprints; mouse ES Peg3-LacZ reporter, beta-gal luminescence, 40 h; Potency, µM (highest dose often 60.7 µM), inactives show at the highest dose activity change, positive = activation, hits mostly activators; hit rate 0.02% among 110,000; AID 1948, 2009
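Each well holds 300 Peg3LacZ-Neo (maternal) female ES cells incubated 40 h at 37C, 5% CO2. LacZ is measured by BetaGlo luminescence, with AC50 and maximum efficacy derived from dose-response curves.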
p53ts 32C tox: qHTS Screen for Compounds that Selectively Target Cancer Cells with p53 Mutations: Cytotoxicity of p53ts Cells at the Permissive Temperature. H1299-p53A138V at 32C, ATP luminescence viability, 24 h. Potency, µM (titrated, usually from 46.1 µM), for the others: top-dose activity change, negative = cytotoxicity, actives largely listed as cytotoxic. hit rate 0.93% among 130,000. AID 924, 2007;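 note: 0% = DMSO and -100% = full killing by reference compound; nearly all actives have a fitted effect of over 55% in size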
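Cells: H1299 p53ts (A138V), 600/well, pre-incubated 16–30 h at 37C. Cpd up to 46 uM, 24 h, 32C. Readout: ATPlite luminescence, 20 min RT. Normalization: DMSO vs tamoxifen 100 uM. AC50 by Hill equation.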
Active calls of the source: *; ? = inconclusive; . = not tested or not shown; ! = a repeat was not active; [ ] = dose if it differs, or a comment. Calls come from the whole dose curve; as a rule, active = well fitted curve in the direction sought with a large enough effect; inconclusive = small, poorly fitted or top-dose-only effect, or another doubt; inactive = no such curve, though single readings can be large; an effect the other way counts as inactive or inconclusive. Potency is the fitted concentration of half-maximal effect.

SMILES	p53ts 39C tox	Imprint erasure	p53ts 32C tox
COC(=O)c1ccc(Cl)c(NC(=O)C2CCN(S(=O)(=O)Cc3ccccc3)CC2)c1	5%	-9%[10.9 µM]	7%
Cc1ccc(NC(=O)C2CCN(c3nc(-c4ccc(C(C)C)cc4)no3)CC2)c(Cl)c1	-3%	-12%[10.9 µM]	-18%
Cc1ccc(NC(=O)c2nc(S(=O)(=O)Cc3ccc(F)cc3)ncc2Cl)cc1C	2.5µM*	-40%[10.9 µM]	16µM*
Cc1occc1-c1nc(-c2ccccn2)no1	13µM*	-92%	10µM*
O=C(NC1=NCCS1)c1cc2ccccc2o1	5µM*	-73%	5µM*
Clc1cccc(N2CCN(c3ncnc4c3nc3n4CCCCC3)CC2)c1	13µM*	-22%[10.9 µM]	?
CC(C)=CC(=O)Nc1ccccc1C(N)=O	16%	-8%	5%
COc1ccc(OCC(=O)Nc2cc(-c3nc4ccccc4s3)ccc2C)cc1	16µM*	-16%[10.9 µM]	-25%
O=C(NCc1cccc(Cl)c1)c1ccc2c(c1)nc1n2CCOC1	15%	-11%[10.9 µM]	1%
CCC(C)NC(=O)c1ccc2c(c1)nc1n2CCCCC1 (centres undefined)	?	-23%[10.9 µM]	?
COc1cc2c(cc1OC)CN(C(=O)C(C)(C)C)CC2	1%	-2%	-1%
c1ccc(-c2noc(-c3ccncc3)n2)nc1	?	-92%	?
CSc1cccc(NC(=O)c2ccc3c(c2)CCCN3S(C)(=O)=O)c1	?	-4%[10.9 µM]	13µM*
COc1cccc(NC(=O)CSc2nc3c([nH]c4ccccc43)c(=O)n2-c2cc(C)cc(C)c2)c1	-18%	21%[10.9 µM]	1%
C[C@]12CC[C@H](O)CC1=CC[C@H]1[C@@H]2CC[C@@]2(C)C(N(CCO)CCO)CC[C@@H]12 (some centres undefined)	.	3%[10.9 µM]	.
COc1ccc(S(=O)(=O)Nc2cccc(-c3ccc(N4CCCC4)nn3)c2)cc1OC	17%	-14%[10.9 µM]	-7%
CCc1cccc(CC)c1NC(=O)CCS(=O)(=O)c1ccc(Br)cc1	-5%	11%[10.9 µM]	2%
Cc1ccc2nc(-c3ccc4c(c3)OCCO4)cc(C(=O)O)c2c1	10µM*	-28%	16µM*
CCc1nn(CC(=O)NCCc2ccc(OC)cc2OC)c(=O)c2cc3c(OC)cccc3n12	-18%	-13%[10.9 µM]	1%
CC1=CC(C)(C)Nc2ccc(OC(=O)CN3C(=O)CCC3=O)cc21	16µM*	.	?
COc1ccc(-n2nc3c(N4CCC(C(=O)NCc5cccc(F)c5)CC4)nnc(C)c3c2C)cc1	5µM*	7%[10.9 µM]	?
COc1ccc(/C=N/NC(=O)c2ccc3c(c2)OCCO3)cc1[N+](=O)[O-]	-4%	.	.
COCCNC(=O)CSc1nc(-c2cc(OC)c(OC)c(OC)c2)[nH]c1-c1ccc(Cl)cc1	-17%	7%[10.9 µM]	-15%
CC(C)(C)CC(C)(C)c1ccc(O)c(C[N+](C)(C)[O-])c1	-5%[9.22 µM]	-18%[10.9 µM]	-5%[9.22 µM]
COc1ccc(C(=O)Nc2nnc(C)s2)cc1	13µM*	-33%[10.9 µM]	13µM*
SMILES	p53ts 39C tox	Imprint erasure	p53ts 32C tox
CC(=O)NCCc1ccc(O)c(O)c1	-1%	-15%	-13%
CCn1cc(C(=O)OCC(=O)Nc2ccc(C)c(Cl)c2)c(=O)c2ccc(C)nc21	14%	-5%[10.9 µM]	0%
COc1ccc(NC(=O)Nc2nnc(N3CCCC3)s2)cc1	2%	-14%[10.9 µM]	6%
CC1=CC(C)(C)Nc2ccc(OC(=O)c3ccco3)cc21	?	-33%	?
Cc1ccccc1Nc1c(-c2ccc(N3CCOCC3)cc2)nc2ncccn12	4µM*	-9%[10.9 µM]	13µM*
COc1ccc(Cl)cc1NC(=O)c1cc2ccccn2n1	-4%	-4%[10.9 µM]	-6%
CC(/C=C/C(=O)NO)=C\[C@@H](C)C(=O)c1ccc(N(C)C)cc1	.	-31%	.
COc1ccc2nc(C)cc(Nc3ccc(Cl)c(Cl)c3)c2c1	13µM*	-13%[10.9 µM]	?
CC1(C)CC2C1CC[C@]1(C)CCC3C(C(=O)O)CC(=O)O[C@]32C1 (some centres undefined)	24%	16%	11%
COc1ccc(-n2c(=O)c3ccccc3n(Cc3ccccc3C)c2=O)c(OC)c1	17%	-3%[10.9 µM]	-1%
Cn1cc(C(=O)NCCc2ccccc2)c(=O)c2cc(S(=O)(=O)N3CCCCCC3)ccc21	1%	-8%[10.9 µM]	-3%
CCc1ccc(NS(=O)(=O)c2ccc3[nH]c4c(c3c2)CCCCCC4)cc1	20µM*	-14%[10.9 µM]	11%
COCCCNC(=O)c1cc(-c2ccc(OC)cc2)nc2n[nH]c(-c3ccc(Cl)cc3)c12	-1%	-2%[10.9 µM]	5%
CCOC(=O)c1cc2c(=O)n3ccccc3nc2n(CC2CCCO2)c1=NC(=O)c1ccc(OC)cc1OC (centres undefined)	14%	-9%[10.9 µM]	-3%
CCN(CC)S(=O)(=O)c1ccc2c(c1)c(=O)c(C(=O)NCc1ccccc1Cl)cn2C	6.3µM*	28%[10.9 µM]	?
CNCC[C@H](Oc1ccccc1OC)c1ccccc1	-16%	-17%	-3%
O=C(/C=C/N1CCOCC1)c1cc2ccccc2o1	?	-41%	13µM*
Cc1cc(NC(=O)c2ccc3c(c2)OCO3)no1	13µM*	-78%	10µM*
CCc1ccc(NC(=O)CSc2cn(CC(=O)N3CCCC3)c3ccccc23)cc1	-20%	-12%[10.9 µM]	-7%
O=C(O)c1cc(S(=O)(=O)Nc2cccc(F)c2)ccc1Cl	6%	.	7%
COc1ccc(-c2nc3c4ccccc4n(CC(=O)Nc4cc(F)ccc4F)c(=O)n3n2)cc1	-18%	-4%[10.9 µM]	-4%
Cc1nc2ccccc2c(=O)n1/N=C/c1cn(-c2ccccc2)nc1-c1cccs1	-26%	3%	-18%
COc1ccc(NC(=O)Nc2nnc(C)s2)cc1	?	-14%[10.9 µM]	-8%
CC(C)(C=O)Cc1cc(C(C)(C)C)c(O)c(C(C)(C)C)c1	-24%	-17%	6%
Cc1ccn2c(=O)cc(COc3ccc(NC(=O)c4ccccc4F)cc3)nc2c1	-11%	-5%[10.9 µM]	0%
SMILES	p53ts 39C tox	Imprint erasure	p53ts 32C tox
Cn1c(C(=O)Nc2ccc3c(c2)OCO3)cc2sccc21	16µM*	-52%	?
C=C1C(=O)O[C@@H]2[C@@H]1CC/C(C)=C\CC[C@@]1(C)O[C@H]21	6.3µM*!	-38%[16.8 µM]	6.3µM*!
COC1=CC(C)C2CC3OC(=O)CC4C(C)=C(OC)C(=O)C([C@]2(C)C1=O)[C@]34C (some centres undefined)	12%	0%	-3%
Cc1ccc(NC(=O)C2CCCN2S(=O)(=O)c2cccc3nsnc23)cc1Cl (centres undefined)	-10%	-6%[10.9 µM]	1%
Cc1cc(C)c(NC(=O)C2CCN(C(=O)N3CCOc4ccccc43)CC2)c(C)c1	-3%	15%[10.9 µM]	6%
COc1ccc(-c2noc(-c3ccc(N4CCCC4)c([N+](=O)[O-])c3)n2)cc1	3%	4%[10.9 µM]	-1%
CC(=O)c1ccc(NC(=O)CSc2nnc(NC(=O)NC3CCCCC3)s2)cc1	7.9µM*	-18%[10.9 µM]	7.1µM*
O=C(NCc1cccnc1)C(=O)NCC(c1cccnc1)N1CCN(c2ccc(F)cc2)CC1 (centres undefined)	?	-8%[10.9 µM]	37%
